# Results from PubChem BioAssay (NCATS).
# Records with an inconclusive call do not appear. A call without a number means that no potency is given here. Activity calls are given as the source filed them. The call rests on the fitted dose curve; in most records, active means well fitted curve in the direction sought with a large enough effect; inconclusive means small, poorly fitted or top-dose-only effect, or another doubt; inactive means no such curve, though single readings can be large; an effect the other way counts as inactive or inconclusive.
# Experiments:
# [1] = qHTS for Inhibitors of the Aldehyde Dehydrogenase Family (ALDH1A2, ALDH1A3, ALDH2, ALDH3A1) (AID 2061307); settings: ALDH inhibition qHTS; series mostly up to 50.3 µM; further: nearly all actives have a fitted effect of over 50% in size; on potency: test system not described further here; potency means the concentration at half of the fitted maximal effect
# [2] = molecular target: Retinal dehydrogenase 2 (Homo sapiens) (UniProt O94788); test: qHTS for Inhibitors of the Aldehyde Dehydrogenase Family (ALDH1A2) Confirmation screens (AID 2061314); settings: ALDH1A2 enzyme inhibition qHTS confirmation; series mostly up to 45.9 µM; further: nearly all actives have a fitted effect of over 65% in size; further: potency means the concentration at half of the fitted maximal effect
# [3] = molecular target: Retinaldehyde dehydrogenase 3 (Homo sapiens) (UniProt P47895); test: qHTS for Inhibitors of the Aldehyde Dehydrogenase Family (ALDH1A3) Primary screen (AID 2061315); settings: ALDH inhibition qHTS; series mostly up to 56 µM
# [4] = molecular target: Aldehyde dehydrogenase 1A1 (Homo sapiens) (UniProt P00352); test: qHTS for Inhibitors of the Aldehyde Dehydrogenase Family (ALDH1A1) Confirmatory screens (AID 2061316); settings: ALDH inhibition qHTS; series mostly up to 47.3 µM; further: nearly all actives have a fitted effect of over 65% in size; further: potency means the concentration at half of the fitted maximal effect
# [5] = molecular target: Aldehyde dehydrogenase, mitochondrial (Homo sapiens) (UniProt P05091); test: qHTS for Inhibitors of the Aldehyde Dehydrogenase Family (ALDH2) Primary screen (AID 2061308); settings: ALDH2 enzyme inhibition qHTS, 1536-well; series mostly up to 56 µM; further: nearly all actives have a fitted effect of over 55% in size; further: potency means the concentration at half of the fitted maximal effect
smiles,measurement,setting,value
CC(=O)c1ccc(NC(=O)c2cc(S(=O)(=O)N3CCOCC3)ccc2C)cc1,Potency,[1],inactive
same,Potency,[2],inactive
CC(=O)Nc1sc2c(c1-c1ccco1)CCNC2,Potency,[1],inactive
same,Potency,[2],17.9 µM (active)
same,Potency,[3],inactive
same,Potency,[4],25.2 µM (active)
Cc1ccc(OCCn2c(CCNC(=O)c3ccccc3N)nc3ccccc32)cc1,Potency,[1],1.13 µM (active)
same,Potency,[2],12.7 µM (active)
same,Potency,[3],inactive
same,Potency,[4],7.12 µM (active)
Cc1ccnc(NC(=S)N2CCN(c3ccc(Cl)cc3Cl)CC2)c1,Potency,[1],inactive
same,Potency,[2],11.3 µM (active)
same,Potency,[4],7.98 µM (active)
CN1CCN(c2ccc(Nc3c4ccccc4nc4ccccc34)cc2)CC1,Potency,[5],inactive
O=C(O)c1cccc(-c2noc(-c3ccccc3C(F)(F)F)n2)c1,Potency,[5],inactive
CC(C)(C)NS(=O)(=O)c1cccc(Nc2nn3c(=O)c4ccccc4nc3s2)c1,Potency,[1],22.5 µM (active)
same,Potency,[3],inactive
same,Potency,[4],11.3 µM (active)
COc1ccc(C2Nc3ccccc3C(=O)N2Cc2ccccc2)cc1OCc1ccc(NC(C)=O)cc1 (stereo not drawn),Potency,[5],inactive
CCCn1c(-c2ccc(F)cc2)nc2c(N3CCN(CCn4ccnc4)CC3)nc(C)nc21,Potency,[5],inactive
CNc1nc(Nc2ccc(C(=O)N3CCOCC3)cc2OC)nc2[nH]cc(Cl)c12,Potency,[5],inactive
COc1ccc(C(=O)NC(c2ccco2)c2cc(Cl)c3cccnc3c2O)cc1 (stereo not drawn),Potency,[5],inactive
Cc1cc(C)nc(NC(=S)N2CCN(c3ccc(F)c(Cl)c3)CC2)c1,Potency,[1],7.08 µM (active)
same,Potency,[3],inactive
same,Potency,[4],6.34 µM (active)
CC(C)(C)OC(=O)N1CCN(c2ccc(NCc3ccoc3-c3ccc(C#N)cc3)cc2)CC1,Potency,[5],inactive
COc1ccnc(NC(=S)N2CCN(c3ccc(Cl)cc3Cl)CC2)c1,Potency,[1],11.2 µM (active)
same,Potency,[4],5.65 µM (active)
Cc1ccc(C)n1-c1cccc(C(=O)O)c1,Potency,[1],5.65 µM (active)
same,Potency,[3],inactive
Cc1cccc2c1NC(=O)/C2=C/c1cc(Cl)c(O)c(Cl)c1,Potency,[1],4 µM (active)
same,Potency,[3],inactive
O=[N+]([O-])c1ccc(S(=O)(=O)Nc2cnc3ccccc3c2)cc1,Potency,[1],inactive
same,Potency,[3],inactive
same,Potency,[4],inactive
COc1ccc(C(=O)OC2C3C=COC(OC4OC(CO)C(O)C(O)C4O)C3C3(CO)OC23)cc1OC (stereo not drawn),Potency,[5],inactive
CC(=O)Nc1sc2c(c1-c1ccc(C#N)cc1)CCNC2,Potency,[1],inactive
same,Potency,[3],inactive
same,Potency,[4],inactive
Cc1ccc(CN(C)c2ncnc3ccc(-c4ccc5c(c4)OCO5)cc23)o1,Potency,[1],15.8 µM (active)
same,Potency,[3],inactive
same,Potency,[4],8.96 µM (active)
O=S(=O)(Nc1cccc2cccnc12)c1ccccc1O,Potency,[5],inactive
O=C(O)c1ccc(O)c2ncc(NCC3CCCN(CCc4ccccc4)C3)cc12 (stereo not drawn),Potency,[5],inactive
O=C(O)c1ccc(-c2noc(-c3ccc(Cl)cc3)n2)cc1,Potency,[5],inactive
O=C(O)c1cccc(-c2noc(-c3cccc(F)c3)n2)c1,Potency,[5],inactive
COc1ccc(/C=C(\C)C2Nc3cccc4cccc(c34)N2)cc1,Potency,[5],inactive
Cc1ccc(C2Nc3cccc4cccc(c34)N2)cc1,Potency,[5],inactive
COc1ccc(C[C@H](C)NC[C@@H](O)c2ccc(O)c(NC=O)c2)cc1,Potency,[5],inactive
COc1ccnc(NC(=S)N2CCN(c3cccc(Cl)c3Cl)CC2)c1,Potency,[1],10 µM (active)
same,Potency,[4],4 µM (active)
Cc1ccc(-c2ccc(=O)n(CC(=O)NCCc3ccncc3)n2)cc1,Potency,[5],inactive
Cc1ccc(-c2ccc(=O)n(CC(=O)NCc3ccccc3)n2)cc1,Potency,[5],inactive
CCOCCCNC(=O)Nc1cc(C(=O)NCc2ccc(C(C)C)cc2)ccc1N1CCCC1,Potency,[1],0.726 µM (active)
same,Potency,[4],2.89 µM (active)
Oc1cc(Nc2ccc(N3CCCCC3)cc2)cc2cccnc12,Potency,[5],inactive
CC(C)(C)c1ccc(-c2nnc(NC(=O)Nc3ccc4ccccc4c3)s2)cc1,Potency,[1],10.1 µM (active)
same,Potency,[3],inactive
same,Potency,[4],11.3 µM (active)
CC(O)c1ccc(-c2ccc3ncnc(NCc4nccs4)c3c2)o1 (stereo not drawn),Potency,[1],inactive
same,Potency,[3],inactive
same,Potency,[4],10.1 µM (active)
O=C(O)c1cccc(-c2noc(-c3ccc(F)cc3)n2)c1,Potency,[5],inactive
Cc1ccc(S(=O)(=O)Nc2cccc3cccnc23)c([N+](=O)[O-])c1,Potency,[5],inactive
CC(C)(C)OC(=O)N1CCN(c2ccc(NCc3ncc(-c4ccc(C#N)cc4)o3)cc2)CC1,Potency,[5],1.12 µM (active)
COc1ccc(OC)c(N2C(=O)C(Cl)=C(N3CCCCC3)C2=O)c1,Potency,[5],inactive
Cc1ccnc(NC(=S)N2CCCC(Nc3cccc(C(F)(F)F)c3)C2)c1 (stereo not drawn),Potency,[5],inactive
Fc1ccccc1-c1nc(-c2ccccc2)no1,Potency,[5],inactive
